HPGD inh = inhibitors of human 15-hydroxyprostaglandin dehydrogenase (HPGD); AID 894; purified HPGD, NADH fluorescence kinetic, PGE2 substrate; Potency, µM, without a hit: at the highest dose activity change, negative = inhibition, most hits filed as inhibitors; 150,000 compounds, 4.3% hits; note: potency is the fitted concentration of half-maximal effect
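NADH formation kinetics: reaction with 30 uM PGE2 and 1 mM NAD+ (final), 20 nM enzyme, Tris-HCl pH 8 with Tween 20, after 15 min compound preincubation at room temperature. Fluorescence change, last versus first of five reads.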
PNC assembly inh = blocks assembly of the perinucleolar compartment; PC3M PTB-GFP, PNC prevalence imaging, 16 h; active compounds read low; activity change (PNC), negative = inhibition, % at 10 µM; 140,000 compounds, 3.1% hits; AID 2417;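 active = readout at or below -70, meaning at least 70% loss of cells showing the perinucleolar compartment, a nuclear body marking cancer cells; inconclusive = readout between -30 and a set limit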;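 note: plate controls were DMSO wells for no effect and camptothecin positive control wells for full effect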
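PC3M cells stably expressing PTB-GFP, 750–1000 cells/well, treated 16 h at 37 °C with compound (23 nl of library stock), in duplicate. After paraformaldehyde fixation and Hoechst stain, imaged at 20x; PNC prevalence scored by image analysis.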
ALDH1A1 block = inhibitors of human aldehyde dehydrogenase 1A1; P00352; Potency, µM (top dose mostly 75.3 µM), for inactives: at the top dose activity, negative = inhibition, actives largely listed as inhibitors; Purified ALDH1A1, NADH fluorescence, propionaldehyde substrate; AID 1030; 220,000 compounds, 7.3% hits;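 note: potency is the fitted concentration of half-maximal effect; plate controls were no enzyme wells and a reference inhibitor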
Target sequence (P00352 whole entry, looked up): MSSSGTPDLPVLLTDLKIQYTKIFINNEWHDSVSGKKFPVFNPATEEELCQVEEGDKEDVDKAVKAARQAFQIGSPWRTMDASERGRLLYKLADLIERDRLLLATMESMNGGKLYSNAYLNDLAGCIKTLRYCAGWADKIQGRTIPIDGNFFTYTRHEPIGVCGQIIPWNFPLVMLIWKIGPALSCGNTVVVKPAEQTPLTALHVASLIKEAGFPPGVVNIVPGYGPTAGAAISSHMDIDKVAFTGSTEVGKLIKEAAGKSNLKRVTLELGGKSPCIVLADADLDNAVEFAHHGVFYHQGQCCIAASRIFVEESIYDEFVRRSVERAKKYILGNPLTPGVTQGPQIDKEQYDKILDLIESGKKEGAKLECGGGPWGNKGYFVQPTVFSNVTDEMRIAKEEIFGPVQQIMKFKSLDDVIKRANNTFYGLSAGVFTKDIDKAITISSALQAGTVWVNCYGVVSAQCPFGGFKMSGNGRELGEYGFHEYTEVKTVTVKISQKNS
Active calls of the source: *; ? = inconclusive; nt = no result given; ! = not confirmed by another sample; [ ] = another dose, or the depositor's remark. This is a sample that favours compounds with a hit; in the whole collection about 11% have one here. Unless noted, calls come from the whole dose curve; as a rule, active = well fitted inhibition curve with a large enough effect (not every such curve was filed as active); inconclusive = small, poorly fitted or top-dose-only effect, or another doubt; inactive = no such curve, though single readings can be large or run the other way. Unless noted, % is set by controls: 0 for no effect and ±100 for the full control effect.

SMILES	HPGD inh	PNC assembly inh	ALDH1A1 block
CC(C)(Oc1ccc(Cl)cc1)C(=O)N(Cc1ccccc1)c1ccccn1	-12.7%	-1.3	-11.3%
Cc1ccc(-c2n[nH]c3c2CCC3)cc1	?	18.5	-6.0%
COc1ccc(OC)c(-n2nnnc2SCC(=O)NCCc2ccccc2)c1	-24.1%	?	1.26µM*
CS(=O)(=O)Nc1ccc(C(=O)NCCSC2CCCCC2)cc1	-22.1%	?	?
O=C1C2C3C=CC(CO)(O3)C2C(=O)N1c1ccccc1-c1ccccc1 (stereo not drawn)	7.94µM*	17.1	1.12µM*
Cc1nc2ccccn2c1C(=O)NN=C1C2CC3CC(C2)CC1C3	-1.3%	-19.1	?
O=S(NCc1ccccc1)C12CC3CC(CC(C3)C1)C2 (stereo not drawn)	-21.9%	-14.1	?
CCN(N=O)[C@@H](Cc1ccccc1)CN(N=O)[C@@H](Cc1ccccc1)CN(C)N=O	nt	nt	-4.2%
O=CNc1ccccc1	-5.0%	nt	16.1%
O=C(CSc1nnc(-c2cccnc2)n1C1CCCCC1)NC1CCCC1	22.4µM*	-16.4	-5.4%
Cc1ccc(NC(=O)c2cc(C)n(-c3cccc(C)c3)c2C)cc1	25.1µM*	?	?
Cc1ccc(OCC(=O)NC2CCCC2)c(C)c1	28.2µM*	?	13.7%
COc1ccc(-c2nnc3n2N=C(C)CS3)cc1	-22.8%	78.0	-2.2%
Nn1c(Cc2ccccc2F)nnc1SCn1nnc2ccccc2c1=O	nt	2.2	-3.9%
CCN(CC)C(=O)c1ccc2c(=O)n(CCOC)c(=S)[nH]c2c1	14.1µM*	21.7	11.2µM*
Cc1ccccc1-n1c(-c2csc(C)c2C)n[nH]c1=S	-24.5%	22.9	?
CN1CCN(S(=O)(=O)c2ccc3c4c(cccc24)C(=O)N3)CC1	?	-90.9*	?
O=C(Oc1cccc(N2C(=O)CCC2=O)c1)C1CC(=O)N(c2ccc(F)cc2)C1 (stereo not drawn)	-5.7%	-8.2	2.4%
CC/C=C\CC[C@H](O)C1=CCCCC1=O	nt	nt	9.7%[13.5 µM]
O=C(CN1CCN(CCC(=O)Nc2ccccc2F)CC1)Nc1ccc(F)cc1	3.2%	23.0	5.8%
CN(/N=C\c1ccccc1O)c1ccc2ccccc2n1	-3.9%	nt	5.2%[13.5 µM]
O=C(c1ccc(COc2c(F)c(F)cc(F)c2F)o1)N1CCN(c2ccc(Cl)cc2)CC1	-18.0%	-23.1	?
CCOC(=O)Cc1nnc(Nc2ccc(C)cc2C)c2ccccc12	-3.7%	11.9	4.0%
COCCNC(=O)C(=O)NNS(=O)(=O)c1ccc2ccccc2c1	nt	nt	-0.1%
CCOC(=O)c1sc(NC(=S)NC(=O)C23CC4CC(CC(C4)C2)C3)cc1C	-9.6%	-8.0	-6.7%
SMILES	HPGD inh	PNC assembly inh	ALDH1A1 block
CN/N=C(\Cc1nc2ccccc2[nH]1)c1ccc([N+](=O)[O-])cc1	nt	nt	20µM*
C=CCOC(=O)N[C@H](/C(C(=O)OC)=C(\C)NCc1ccccc1)c1ccc(Br)cc1	-0.1%	nt	?
O=C(O)c1ccc(COc2ccccc2Cl)cc1	12.6µM*	-1.4	-12.3%
CCOc1ccccc1N1C(=O)CC(Sc2ncccc2C(=O)O)C1=O (stereo not drawn)	-7.1%	?	17.1%
CC(C)(C)C1CCc2c(sc(NC(=O)CSc3ncn[nH]3)c2C#N)C1 (stereo not drawn)	14.1µM*	12.6	8.91µM*
O=C(CSC1=NCCS1)NC1CCCCC1	?	17.9	2.1%
N#Cc1cc2ccccc2nc1SCc1ccccn1	25.1µM*	-5.0	-6.8%
Cc1nc2ccccc2c(=O)n1/N=C/c1c(O)ccc2ccccc12	nt	nt	5.2%
O=C(CCCN1C(=O)c2ccccc2C1=O)N1CCOCC1	nt	nt	-3.5%
CC(=O)c1cccc(NC(=S)NC2CCCCC2)c1	-9.6%	-22.7	-5.5%
CC1CCN(C(c2ccc(N(C)C)cc2)c2nnnn2Cc2ccccc2)CC1 (stereo not drawn)	-11.9%	1.3	8.91µM*
COc1ccc(Oc2nc(-c3ccccc3)ncc2C(=O)O)cc1	nt	nt	8.0%
Nc1nnc(SCCOc2cccc(Br)c2)s1	-27.8%	-20.7	?
CC1(C)SC(=S)N(NC(=O)Nc2ccccc2)C1N(O)C(=O)Nc1ccccc1 (stereo not drawn)	-2.8%	8.7	-10.1%
CCc1ccccc1-n1c(SCC(=O)NC)nnc1-c1cccnc1	nt	-121.8*	8.1%
CCOc1cc(C)c(C(C)C)cc1S(=O)(=O)N1CCOCC1	-9.0%	7.9	3.55µM*
COc1ccc(CSCCN)cc1Cl	2.5%	-96.3*	3.5%
COc1cccc(C(c2sc3ncnn3c2O)N2CCN(C(=O)c3ccco3)CC2)c1 (stereo not drawn)	-5.6%	-18.2	6.5%
CCOC(=O)c1c(C)n(-c2ccc(C)cc2)c2ccc(OCC(O)CN3CCN(C)CC3)cc12 (stereo not drawn)	nt	nt	-3.0%
CC1(C)CC(=O)C(C(C2=C(O)CC(C)(C)CC2=O)c2ccco2)C(=O)C1 (stereo not drawn)	10µM*	5.8	?
CCSCCOC(=O)C1=C(C)NC(=O)NC1c1ccc2c(c1)OCO2 (stereo not drawn)	-14.3%	7.4	14.1µM*
Cc1ccc[n+](CC2OCc3ccccc3CO2)c1	nt	nt	4.5%
O=C(COc1ccc(S(=O)(=O)N2CCCC2)cc1Cl)N1CCN(c2ccccc2)CC1	-13.3%	?	17.8µM*
O=C(CCc1nc2ccccc2s1)c1ccccc1	?	-1.5	-3.9%
CN(C)Cc1ccccc1-c1ccc2ncnc(N3CCOCC3)c2c1	-12.1%	nt	-3.4%
SMILES	HPGD inh	PNC assembly inh	ALDH1A1 block
CC1=C(/C=C/C(C)=C/C=C/C(C)=C/CO)C(C)(C)CCC1	-0.1%	nt	25.1µM*!
COC(=O)/C=C1\S/C(=N/N=C/c2ccco2)NC1=O	nt	nt	-8.8%
Cc1cnc(C(=O)N2CCN(S(=O)(=O)c3ccc4ccccc4c3)CC2)cn1	-16.7%	?	12.6µM*
CC(C)c1onc(C(=O)N2CCCCC2C)c1[N+](=O)[O-] (stereo not drawn)	?	-11.6	-13.7%
O=C(Nc1ccc(S(=O)(=O)N2CCCc3ccccc32)cc1)C1CCCO1 (stereo not drawn)	-19.7%	0.8	-8.4%
CCOc1ccc(CC(=O)NCc2cn3c(C)csc3n2)cc1	-9.8%	?	4.3%
COc1cccc(-n2c(SCc3cc(=O)oc4cc(O)c(O)cc34)nc3ccccc3c2=O)c1	?	9.0	?
Cc1cc(C)c2c(CC(=O)NC(C)C)coc2c1	nt	nt	0.9%
CN1c2ccsc2C(O)=C(C(=S)Nc2ccc(F)c(Cl)c2)S1(=O)=O	?	-16.7	9.46µM*
COc1ccc(OCC(=O)NNc2c3ccccc3nc3ccccc23)cc1	-13.7%	7.4	21.9%
